The text below walks through data of PubChem BioAssay AID686978 (National Center for Advancing Translational Sciences (NCATS), 2013).

The whole screen tested about 420,000 compounds, of which about 64,000 (15%) were called active. Another 27% or so got no clear call; they are omitted. The call rests on the fitted dose curve; in most records, active means well fitted inhibition curve with a large enough effect; inconclusive means small, poorly fitted or top-dose-only effect; inactive means flat fitted curve, though single readings scatter. These entries were drawn from the full list. Where a call stands in place of a potency, no number is given.
Potency means the concentration at half of the fitted maximal effect.

This test in a line: qHTS for Inhibitors of human tyrosyl-DNA phosphodiesterase 1 (TDP1): qHTS in cells in absence of CPT. Further: nearly all actives have a fitted effect of over 55% in size. The conditions noted are these: DT40 Tdp1-/- hTDP1 cells, no CPT, ATP luminescence, 48 h; activity change, negative = growth inhibition: at 46.2 µM (top of the series). The source says: Human tyrosyl-DNA phosphodiesterase 1 (TDP1) is a novel repair gene, and we propose to use it as a new target for anticancer drug development. TDP1 is not an essential protein, but under treatment with topoisomerase I poison (camptothecin: CPT), TDP1 works as a critical factor for cell survival. To directly identify novel TDP1 inhibitors active in a cellular environment, we have knocked-out the Tdp1 gene in chicken DT40 cells (Tdp1-/-) and generated a complemented counterpart cells that contains a stable transfection of the human TDP1 gene (Tdp1-/-;hTDP1 cells). For the primary screen, Tdp1-/-;hTDP1 cells will be exposed to small molecules in the presence or absence of CPT, and their growth kinetics will be evaluated after 48 hours by measuring ATP activity. […] The hit compounds will then be evaluated in the presence or absence of CPT using Tdp1-/- cells. […] In tertiary assays, biochemical gel-based assays will be used to assess whether the hit compounds specifically target TDP1.
To this end, we have screened this cell line against the MLSMR in two primary screens. In one screen we add CPT and in the other we screen in the absence of CPT; this AID represents the screen where CPT was absent.
NIH Chemical Genomics Center [NCGC]
NIH Molecular Libraries Probe Centers Network [MLPCN]
Assay Submitter (PI): Yves Pommier, NCI
DT40-hTDP1 cells without 20 nM Camptothecin (add 20 microL of DMSO in 1 L of cell culture medium) were dispensed at 400 cells/5microL/well in tissue culture treated 1536-well white wall/solid bottom assay plates (Greiner Bio-One North America, NC, U.S.A.) using a Multidrop Combi 8 channel dispenser (Thermo Fisher, Waltham, MA, USA). 23 nL compounds and controls were transferred using the pin tool (Kalypsys, San Diego, CA, USA) to the assay plates. The assay plates were then incubated at 37 masculineC for a minimum 48 hr. Three microL of Cell Titer Glo solution was added to the plates and incubated at RT in dark for 30 min. Luminescence was read using ViewLux (Perkin Elmer) with 1 sec exposure slow speed, high gain and 2x binning.
In the case of `COc1cccc(N2CCN(C3CC(=O)N(c4ccc(Cl)cc4)C3=O)CC2)c1` (stereo not drawn), the Potency result is “inactive”.

Regarding `COc1ccc(-c2csc(Cc3nc(O)cs3)n2)cc1`, the Potency is 14.6 µM (active).

Regarding `COC(=O)c1cccc(NC(=O)CSc2nc(C)cc(=O)[nH]2)c1`, the Potency result is “inactive”. In the case of `COc1cccc(CNC(=O)c2cc(=O)[nH]c3ccc(S(=O)(=O)N4CCCCC4)cc23)c1`, the Potency result was “inactive”.

As for `CCN(CC)C(=O)C1=C(C)N(Cc2ccc(C(C)(C)C)cc2)C(=O)C(CC(=O)NCc2cccc3ccccc23)C1` (stereo not drawn), the Potency is 16.4 µM (active). With `CC(C)[C@H](NC(=O)Nc1ccc(S(N)(=O)=O)cc1)C(=O)O` the entry was “inactive”. Take `CCOC(=O)c1c(-c2ccc(C)cc2)csc1/N=C(\C)C1=C(O)c2ccccc2C1=O`: the Potency is 18.4 µM (active).

With `CCCCCC1CCC(c2nnc(SCC(C)=O)o2)CC1` (stereo not drawn), the Potency result was “inactive”. Consider `O=Cc1c(NCCc2cccc(F)c2)c2ccccc2[nH]c1=O`, for which the Potency entry is “inactive”. As for `COc1ccc(CNC(=O)CCN2C(=O)c3ccccc3C2=O)cc1`, the Potency result was “inactive”. With `O=C(O)CSCc1ccc(C(=O)O)o1`, the Potency result was “inactive”. For the molecule `COc1ccc(-c2nc3n(c2Br)CCC3)cc1`, the Potency entry is “inactive”. With `CCCCCCCCCCOC(=O)C[N+](C)(C)CC1CCCCC1O` (stereo not drawn), the Potency result is “inactive”.

For the molecule `Cc1c(C(=O)N(C)CCc2cnn(C)c2)oc2c(F)cccc12`, the Potency result is “inactive”. `Cc1ccc(N(Cc2cc3ccccc3[nH]c2=O)C(=O)c2cccs2)cc1`: the Potency is 14.6 µM (active). With `COc1cccc(N2CCN(C(=O)CCCCCn3c(=O)[nH]c4ccccc4c3=O)CC2)c1`, the Potency is 20.6 µM (active). For the molecule `CCCNC(=O)C1CCN(c2nc3ccc(C)cc3[nH]2)CC1`, the Potency result was “inactive”. With `Brc1ccccc1C1N=C(c2ccccc2)NO1` (stereo not drawn) the entry was “inactive”. As to `O=C1CCC(=O)N1CCC(=O)N(C(=O)NC1CCCCC1)C1CCCCC1`, the Potency result was “inactive”. The result for `Cc1ccc(-c2nc3ccccc3[nH]c2=O)cc1` reads “inactive”; that for `O=C(Cc1ccsc1)N1CCN(S(=O)(=O)c2cc(C(F)(F)F)cc(C(F)(F)F)c2)CC1`, “inactive”; that for `CCOC(=O)C1=CC[C@@H](c2ccccc2)N(S(=O)(=O)c2ccc(C)cc2)[C@H]1c1ccc(CC)cc1`, 16.4 µM (active).

In the case of `COc1ccccc1NC(=O)COC(=O)Cc1ccc(S(=O)(=O)N2CCCCC2)s1`, the Potency result was “inactive”.

In the case of `Nc1cc(N2CCCCCC2)c2nonc2c1[N+](=O)[O-]`, the Potency entry is “inactive”. As to `CS(=O)(=O)NCc1ccc(C(=O)NCc2ccccc2)cc1`, the Potency entry is “inactive”.

As for `Cc1cnc(CNc2ncncc2-c2ccccc2Cl)cn1`, the Potency entry was “inactive”. For `O=C(COc1ccc(-n2cnnn2)cc1)Nc1ccccc1Cl`, the Potency result was “inactive”. As to `O=C(COC(=O)c1ccccc1)c1ccc2c(c1)OCCO2`, the Potency result is “inactive”. In the case of `Cc1ccc2oc(=O)ccc2c1`, the Potency entry was “inactive”. For the molecule `CC1(C(=O)NS(=O)(=O)c2ccccc2Cl)CCN1C(=O)c1cccc(F)c1` (stereo not drawn), the Potency entry is “inactive”. As for `NCCCC[C@@H]1NC(=O)[C@H](CCC(=O)O)NC(=O)c2cc([N+](=O)[O-])cc(I)c2NCC[C@@H](C(N)=O)NC1=O`, the Potency entry is “inactive”. The result for `O=S(=O)(NC1CC2CCC1C2)c1ccc(Cl)cc1` (stereo not drawn) reads “inactive”. `O=C1c2cccc(OCC(=O)N3N=C(c4cccs4)CC3c3ccc(F)cc3)c2CCN1Cc1ccccc1` (stereo not drawn): the Potency is 9.2 µM (active). With `COc1ccc(Cn2cccc(NC(=O)Nc3ccc(C#N)cc3)c2=O)cc1` the entry was “inactive”. Take `O=C(Nc1ccc(C(=O)OCc2cc(=O)n3nc(C4CC4)sc3n2)cc1)c1ccc(F)cc1`: the Potency result was “inactive”.

`Cc1cc(C(=O)NCCCc2ccccc2)no1`: the Potency entry is “inactive”. With `COc1cccc(CNc2nc3nc4c(c(=O)n3[nH]2)CCC4)c1` the entry was “inactive”; with `Cc1cc(NC(=O)c2ccc(-c3ccc(Cl)cc3)o2)cc(-c2nc3ncccc3o2)c1O`, “inactive”; with `COc1ccc(NC(=O)Cn2c(-c3ccc(OC)cc3)cn(-c3ccc(C)cc3)c2=O)cc1`, “inactive”. With `O=C(NC1CCCCC1)C1CC(=O)N(CCc2ccccc2)C1` (stereo not drawn) the entry was “inactive”; with `COc1cccc(C(=O)NC(=O)Nc2nc(C)cc(C(F)(F)F)n2)c1`, “inactive”; with `CC(C)NC(=O)N1CCCC2(CCN(C(=O)c3cccn3C)CC2)C1`, “inactive”. Consider `COc1ccc(CCNC(=O)/C(C#N)=C2\N=C(NC(=O)c3cccs3)c3ccccc32)cc1`, for which the Potency is 10.3 µM (active). Consider `COC(=O)c1ccc2c(c1)S(=O)(=O)NC2C` (stereo not drawn), for which the Potency entry is “inactive”. For `C/C=C(\C)C(=O)N1CC2(CC(c3cccc(NC(=O)CCCCC)c3)=NO2)C[C@@H]1C(N)=O` (stereo partly drawn), the Potency entry was “inactive”. Consider `CC(=O)Nc1ccc(S(=O)(=O)N2CCC(N(C)CCC(C)C)CC2)cc1`, for which the Potency entry was “inactive”. In the case of `CCN(CC)CCN(C(=O)c1cccc([N+](=O)[O-])c1)c1nc2ccc(OC)cc2s1`, the Potency entry is “inactive”. Consider `CN(C)CCCn1c(SCCN2C(=O)c3ccccc3C2=O)nc2ccccc2c1=O`, for which the Potency result is “inactive”. As to `C=CCOc1ccc(/C=C/C(=O)OCC(=O)NC2CCCCCC2)cc1`, the Potency result is “inactive”. Consider `COc1cccc(CNS(=O)(=O)c2cc3c(cc2C)n(C)c(=O)c(=O)n3C)c1`, for which the Potency result is “inactive”. Consider `O=c1[nH]c2c(c(=O)n1Cc1ccccc1)CCC2`, for which the Potency result is “inactive”.

With `COc1cccc(CN(C)C(=O)CC[C@H]2O[C@@H](n3cnc4c(NC(=O)c5ccccc5)ncnc43)[C@H](O)[C@@H]2O)c1`, the Potency entry is “inactive”. With `CC(C)(C)C(=O)N(Cc1ccccc1)c1ccccn1` the entry was “inactive”; with `O=C1COc2ccc(C(=O)CSc3ccc(Br)cc3)cc2N1`, 16.4 µM (active). Take `CCOCCn1c(-c2ccccc2)nc2ccccc21`: the Potency is 18.4 µM (active).

Turning to `CCOC(=O)c1cc2cc(C)ccc2[nH]1`, the Potency result is “inactive”.

As for `CC(C)C[C@H]1CN([C@@H](CC(C)C)CN2CCC[C@@H]2CN2C(=O)C(=O)NC[C@@H]2Cc2ccccc2)C(=O)C(=O)N1CCc1ccccc1`, the Potency is 16.4 µM (active). With `Brc1ccc(OCCn2ccnc2)cc1` the entry was “inactive”.

On to `Cc1ccc(S(=O)(=O)NCCCn2ccnc2)cc1C(=O)NC(C)C`, for which the Potency result was “inactive”. As for `Cc1[nH]c2c(C(=O)N3CCCC(CCC(=O)NCc4ccccc4F)C3)cccc2c1C` (stereo not drawn), the Potency was 20.6 µM (active).

In the case of `COc1cc(/C=C/CNC[C@H]2O[C@@H](n3cnc(C(N)=O)n3)[C@H](O)[C@@H]2O)ccc1O`, the Potency entry was “inactive”. With `CCCCN(CC)C(=O)C1CCCN(S(=O)(=O)c2cccc3nsnc23)C1` (stereo not drawn) the figure was 18.4 µM (active). As for `Cc1ccc(C(=O)NNC2=Nc3cc([N+](=O)[O-])ccc3OC2)cc1`, the Potency entry is “inactive”. Consider `CCCCc1nnc(NC(=O)CSc2nc(N)cc(=O)[nH]2)s1`, for which the Potency entry is “inactive”. On to `COCC1CCCN(Cc2ccc3c(c2)CN(C(=O)c2ccnn2C)CCO3)C1` (stereo not drawn), for which the Potency entry is “inactive”.

On to `Cc1ccc(C(=O)NC(=S)Nc2ccc(N3CCOCC3)cc2)cc1`, for which the Potency was 29.1 µM (active). With `CC(=O)Nc1ccc(S(=O)(=O)NC2(C(F)(F)F)C(=O)NC(C)=C2C#N)cc1` (stereo not drawn) the entry was “inactive”; with `C=CC1=C(C(=O)O)N2C(=O)[C@@H](NC(=O)/C(=N\OCC(=O)O)c3csc(N)n3)[C@H]2SC1`, “inactive”.
